The structures appear in SMILES notation. Unmarked numbers belong to inactive results. How the calls were made is not given here.

This assay can be described thus: P. aeruginosa biofilm formation inhibitors, primary screen, PAO1 strain, BacTiter-Glo luminescence, LB-PBS (AID 1144). The conditions noted are these: 12 h, higher = more signal.
With `COc1ccc([Si](C)(C)[C@@H]2[C@@H](CCO)O[C@]3(C(=O)N(Cc4cccc(N5CCOC5=O)c4)c4ccccc43)[C@H]2C)cc1`, the z-score is -0.631. The figure for `CCOC(=O)C1=CC[C@H]2C(=O)N(c3ccccc3)C(=O)[C@@H]12` is 0.96; for `CCOC(=O)C[C@H]1[C@H](OC(=O)c2ccc(C(=O)c3ccccc3)cc2)[C@@H](NC(=O)Cc2ccc(OC)cc2)c2cc(OCCCO)ccc2N1C(=O)c1ccc2ccccc2n1` it is -0.193; for `COC(=O)[C@@]1(Cc2ccc(F)cc2)[C@H]2c3cc(C(=O)N(C)C)n(Cc4cc(C)n(C)n4)c3C[C@H]2CN1C(=O)c1ccccc1` it is -0.0119. Turning to `CCCC[C@@H]1C[C@H]1[C@@H](NC(=O)c1cccnc1)c1ccc(Cl)cc1`, the z-score was -0.128. The figure for `[N-]=[N+]=Nc1ccccc1C[C@@]1(C(=O)N2CCCCC2)N=C(c2ccc(OCCCO)cc2)O[C@@H]1c1ccccc1N=[N+]=[N-]` is 0.989; for `C=CCC(OC(C)=O)[C@@H]1[C@@H](N(Cc2ccc(-c3cccc(C(F)(F)F)c3)o2)C(=O)c2cccc3ccccc23)c2cc(OCCCO)ccc2N1C(=O)Cc1ccc2ccccc2c1` (stereo not given in full) it is 0.318. The figure for `CCCCN1CC=CC23O[C@@H]4C=CCOC(=O)[C@@H]4[C@H]2C(=O)N(CCCCCCO)[C@@H]3C1=O` (stereo not given in full) is 1.05; for `O=C1C2C=CC(C(O)C=Cc3ccc([N+](=O)[O-])cc3)N(n3cnnc3)C2C(=O)N1Cc1ccccc1` (stereo not given) it is -0.871. The figure for `O=C1[C@H]2C=C(Br)[C@H](C[C@@H]2OCCCCCCO)[C@@]12CO2` is 0.41.
